DT40 TDP1 CPT – growth inhibition of DT40 Tdp1-/-;hTDP1 cells with camptothecin (screen for TDP1 inhibitors); chicken DT40 Tdp1-/-;hTDP1 cells + 20 nM CPT, ATP luminescence, 48 h; Potency, µM (titrated, usually from 46.2 µM), for inactives: at the top dose activity change, negative = growth inhibition, most hits filed as inhibitors; hit rate 12% among 420,000; AID 686979; note: potency is the fitted concentration of half-maximal effect; % is set by controls: 0 for no effect and ±100 for the full control effect; nearly all actives have a fitted effect of over 55% in size
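Chicken DT40 Tdp1-/- cells complemented with human TDP1, 400 cells/well, exposed to compounds plus 20 nM camptothecin for at least 48 h at 37 C; viability read as ATP content by CellTiter-Glo luminescence.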
MCF10A rereplic – inducers of DNA re-replication in MCF 10A breast cells; MCF 10A DNA re-replication, Hoechst nuclear intensity, 48 h; Potency, µM (series often up to 46.1 µM), without a hit: at the top dose activity, positive = re-replication, actives largely listed as activators; hit rate 2.9% among 350,000; note: potency is the fitted concentration of half-maximal effect; % of control where 0% means no effect; nearly all actives have a fitted effect of over 50% in size
IL-1B inflam inh – inflammasome signaling inhibition, IL-1 beta readout | activity change, % at 57.5 µM | hit rate 4.7% among 360,000 | THP-1 LPS/ATP IL-1B secretion, AlphaLISA, 16 h; stronger effect = lower value; in the data active = activity change below about -50%; inconclusive = mostly about -30% to -49%; note: % is set by controls: 0 for no effect and ±100 for the full control effect
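Secreted IL-1B measured by AlphaLISA bead assay after 16 h compound exposure of THP-1 cells; compounds (final up to 57.5 uM) added 1 h before LPS (250 ng/mL) and ATP (1.25 mM) stimulation; lower signal means less secretion.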
BCR signal inh – blocks chronic active B-cell receptor signaling; ABC-DLBCL IkBa-CBG/CBR reporter, luminescence ratio, 4 h; AID 493014; hit rate 0.05% among 340,000; Potency, µM (highest dose often 46.1 µM), for the others: at the highest dose activity change, negative = inhibition, hits mostly inhibitors; active = well fitted inhibition curve with a large enough effect in the signal ratio, with a control signal flat, not every such curve was filed as active; inconclusive = small, poorly fitted or top-dose-only effect, or effect the other way, or a change in a side signal; the % refers to the signal ratio;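 note: potency is the fitted concentration of half-maximal effect; plate controls were basal doxycycline-induced cells for no effect and cells given 10 µM MG132 for full effect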
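Concentration-response series (up to 46 uM) were applied to TMD8 dual-reporter cells for 4 h at 37C with doxycycline. Green/red ratio, after filter-overlap correction, defined %Activity; red signal alone was normalised to basal cells and zero luminescence.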
SW480 rerep – inducers of DNA re-replication in SW480 colon cancer cells | hit rate 1.8% among 340,000 | Potency, µM (highest dose often 46.1 µM), inactives show top-dose re-replication activation, most hits filed as activators | SW480 DNA re-replication, Hoechst DNA content imaging, 48 h; note: potency is the fitted concentration of half-maximal effect; % of control where 0% means no effect; nearly all actives have a fitted effect of over 55% in size
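Quantitative HTS format with DMSO vehicle controls; 48 hr drug incubation at 37 C, then 40 min Hoechst staining and scanning imager measurement at 405 nm excitation.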
DT40 TDP1 no CPT – qHTS for Inhibitors of human tyrosyl-DNA phosphodiesterase 1 (TDP1): qHTS in cells in absence of CPT. DT40 Tdp1-/- hTDP1 cells, no CPT, ATP luminescence, 48 h. Potency, µM (series often up to 46.2 µM), inactives show at the top dose activity change, negative = growth inhibition, actives largely listed as inhibitors. hit rate 15% among 420,000; note: potency is the fitted concentration of half-maximal effect; % is set by controls: 0 for no effect and ±100 for the full control effect; nearly all actives have a fitted effect of over 55% in size
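Stably hTDP1-transfected Tdp1-null chicken DT40 cells were treated with library compounds minus camptothecin and grown for at least 48 hr at 37 °C, after which cellular ATP was quantified by luminescence.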
* marks the source's active call; other numbers are inactive results; i = inactive; ? = inconclusive; . = no result given; [ ] = dose if it differs, or a comment. The list is not random: actives were taken first. Their share in the collection is about 19%. Unless noted, calls come from the whole dose curve; as a rule, active = well fitted curve in the direction sought with a large enough effect; inconclusive = small, poorly fitted or top-dose-only effect, or another doubt; inactive = no such curve, though single readings can be large; an effect the other way counts as inactive or inconclusive.

SMILES	DT40 TDP1 CPT	MCF10A rereplic	IL-1B inflam inh	BCR signal inh	SW480 rerep	DT40 TDP1 no CPT
Cc1csc2ncnc(NCCc3ccccn3)c12	6.5µM*	-1%	-27	-5%	?	3.7µM*
Cn1ccc2ccc(C3=CC(=O)C[C@H](c4ccc(F)cc4)C3)cc21	7.3µM*	?	-18	11%	3%	18µM*
Cc1ccc(S(=O)(=O)N(C)S(=O)(=O)c2ccc(C)cc2)cc1	-22%	61%	14	-4%	-34%	-32%
CCOc1ccccc1C(=O)N1CCOCC1	-5%	1%	8	12%	0%	-3%
Cc1cc(C)n(Cc2cccc(C(=O)N/N=C/c3cccnc3)c2)n1	3%	-2%	23	?	?	6%
O=C(NCCCN1CCOCC1)c1onc(CSc2ccc(F)c(F)c2)c1C(=O)NCCCN1CCOCC1	-1%	-27%	-24	.	-2%	-13%
O=C(NCc1cccnc1)C1CC(c2ccccc2Cl)=NO1 (stereo not drawn)	?	?	23	0%	17%	?
CN1CCN(c2ccc([N+](=O)[O-])cc2NC(=O)c2ccco2)CC1	-25%	0%	-11	4%	-8%	-19%
Cc1cccn2c(=O)c(C(=O)NCCc3ccccc3)cnc12	-26%	.	.	?	.	?
CCN(CC)CC(=O)Nc1ccc(-c2ccc(NC(=O)CN(CC)CC)c(OC)c2)cc1OC	13µM*	?	-16	3%	?	9.2µM*
CN(C(=O)CC1C(=O)NCCN1Cc1cccc(F)c1F)C1CC(C)(C)NC(C)(C)C1 (stereo not drawn)	0%	4%	3	0%	1%	-2%
CC(Cc1ccccn1)NC(=O)c1ccc(OC2CCN(CCc3ccccc3)CC2)cc1 (stereo not drawn)	18µM*	3%	i	3%	4%	?
Cc1sc2nc(-c3ccc(Br)cc3)oc(=O)c2c1C	-3%	5%	12	?	7%	-7%
COc1cccc(OC)c1C(=O)OCC(=O)N(c1ccccc1)C1CCCCC1	15µM*	?	-4	6%	-8%	8.2µM*
CCN1CCN(C(=O)c2cc(COc3ccc(F)c(F)c3)on2)[C@@H](C)C1=O	15µM*	.	44	.	.	21µM*
CCOc1ccccc1N1CC(C(=O)Nc2cc(Cl)ccc2-n2cncn2)CC1=O (stereo not drawn)	-16%	-2%	5	3%	-3%	-20%
CC(/C=C/c1ccco1)=N/NC(=O)Cc1cccs1	7.1µM*	?	-8	?	?	4µM*
CC(=O)C1=C(c2ccc(Cl)c(Cl)c2)N(C(C)=O)n2c(C)nnc2S1	2.9µM*	.	.	-1%	.	4.1µM*
CCOC(=O)N1CCc2c(sc3c2c(=O)n(Cc2ccccc2)c(=O)n3Cc2cccc(C)c2)C1	13µM*	11%	-19	5%	5%	13µM*
Cc1nc2ccc(S(=O)(=O)Nc3ccc(-c4nc5cccnc5s4)cc3)cc2s1	-1%	6.5µM*	19	0%	14%	-23%
CC(C)CNc1nc2c(c(=O)n(C)c(=O)n2C)n1Cc1cccc(Br)c1	21µM*	-16%	3	-1%	-1%	23µM*
COc1ccc(NC(=O)COc2ccc3c(C)cc(=O)oc3c2)cc1S(=O)(=O)N1CCCCC1	?	6%	27	-7%	-376%	?
COc1cc(OC)c(NS(=O)(=O)c2cc(Br)cnc2N)cc1Cl	-12%	-2%	22	5%	-21%	-2%
CCN1CCc2c(sc(NC(=O)c3ccc(S(=O)(=O)N(C)C4CCCCC4)cc3)c2C(N)=O)C1	?	.	.	-10%	.	?
COc1ccc(CNC(=O)/C=C/c2ccc(S(=O)(=O)N3CCOCC3)cc2)cc1	-16%	-3%	0	2%	-4%	?
SMILES	DT40 TDP1 CPT	MCF10A rereplic	IL-1B inflam inh	BCR signal inh	SW480 rerep	DT40 TDP1 no CPT
COC(=O)/C=C\c1cc(O)ccc1O	0.6µM*	.	.	.	.	0.6µM*
CCOc1ccc(NS(=O)(=O)c2ccc3c(c2)NC(=O)CCS3)cc1	?	.	.	-18%	.	12µM*
CC(=O)N1CCCc2cc(S(=O)(=O)Nc3ccccc3C)ccc21	2%	-7%	7	-1%	-3%	-21%
CCOC(=O)C(=CNc1ccc(N2CCCCC2)c(S(=O)(=O)Nc2ccccc2OC)c1)C(=O)OCC	3.7µM*	3%	-13	.	2%	5.8µM*
C[C@@H]1CN([C@H](C)CO)C(=O)CCCn2nncc2CO[C@@H]1CN(C)C(=O)Nc1ccc2c(c1)OCO2	-12%	.	25	.	.	-23%
O=C1C(Cc2ccc(F)cc2)SC(=Nc2ccccc2)N1c1ccccc1 (stereo not drawn)	?	23%	0	12%	.	23µM*
Cc1cc(C)c(OCCn2ccnc2)c(C)c1	6.5µM*	4%	75	?	6%	5.2µM*
S=C(Nc1ccc(Cl)cc1)NC1CCN(Cc2ccccc2)CC1	21µM*	22%	-94*	2%	?	9.2µM*
COc1cccc(C(=O)Nc2nnc(-c3cccs3)o2)c1	16µM*	0%	-3	?	3%	?
O=C(OC(c1ccc(NS(=O)(=O)c2ccccc2)cc1)(C(F)(F)F)C(F)(F)F)c1ccccc1	?	18µM*	6	?	?	?
O=C(c1ccc([N+](=O)[O-])s1)N1CCCc2ccccc21	?	14%	?	?	6.5µM*	?
CCn1cc(C(=O)NCCCN(C)c2ccccc2)c(=O)c2cc(S(=O)(=O)N(C)C)ccc21	16µM*	1%	-5	-9%	9%	?
COc1ccc(C2=CSC3=C(C(=O)c4cccc(S(=O)(=O)N(C)C)c4)CCN23)cc1	23µM*	832%[0.0737 µM]	15	-13%	-1%	16µM*
COC(=O)C[C@H]1c2cc(C(F)(F)F)ccc2S(=O)(=O)N1c1ccc(N(C)C)cc1	13µM*	?	41	.	-12%	10µM*
COc1ccc(/C=N/NC(=O)c2cccc(OC(F)(F)C(F)F)c2)c(OC)c1OC	1%	5%	-2	-3%	1%	-15%
CC(C)(C)c1ccccc1OCCCCCNCCO	?	?	-53*	?	?	?
CCc1ccc(CNC(=O)CCCn2c(=O)c3cccn3c3cccnc32)cc1	16µM*	15%	?	5%	-7%	?
CC12CCC(=O)N1C(C(=O)OCC(=O)Nc1ccc(C(F)(F)F)cc1)CS2 (stereo not drawn)	-17%	0%	24	1%	-15%	-6%
O=C(Cn1nc(C(=O)O)c2ccccc2c1=O)Nc1cccc(S(=O)(=O)N2CCCC2)c1	14%	-1%	1	-2%	-11%	10%
